{"source": "PubChem BioAssay (NCI)", "test": "NCI Yeast Anticancer Drug Screen. Data for the sgs1 strain (AID 173);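 note: 0% = growth of vehicle-only control cultures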", "settings": "S. cerevisiae sgs1 mutant, stronger effect = higher value", "procedure": "Growth inhibition of yeast strains with defined genetic alterations is measured as a screen for potential anti-cancer activity. Selected strains with alterations in DNA damage repair or cell cycle control were exposed to compounds and growth inhibition was measured relative to vehicle treated controls. The strain used in this assay is sgs1", "note": "The panel holds about 79,000 compounds, 15% with a hit somewhere; the sample as a whole holds those more often. Active and inactive are the calls of the source. Cut-off read from the data, not from the text of the source: active = growth inhibition above about 70%; inactive = the rest."}
{"compound": "CCC1(OC(=O)CN)C(=O)OCc2c1cc1n(c2=O)Cc2cc3ccccc3nc2-1", "note": "(stereo not given)", "values": [{"measurement": "growth inhibition", "setting": "at 1.2 µM", "value": "8% (inactive)"}, {"measurement": "growth inhibition", "setting": "at 3.7 µM", "value": "38% (inactive)"}, {"measurement": "growth inhibition", "setting": "at 11.0 µM", "value": "85% (active)"}, {"measurement": "growth inhibition", "setting": "at 33.0 µM", "value": "94% (active)"}, {"measurement": "growth inhibition", "setting": "at 100.0 µM", "value": "95% (active)"}]}
{"compound": "C[C@]12CCC(=O)C=C1CC[C@@H]1C2CC[C@@]2(C)C1CC[C@@H]2OC(=O)C12OC1CCC2=O", "note": "(stereo not given in full)", "values": [{"measurement": "growth inhibition", "setting": "at 1.2 µM", "value": "18% (inactive)"}, {"measurement": "growth inhibition", "setting": "at 3.7 µM", "value": "24% (inactive)"}, {"measurement": "growth inhibition", "setting": "at 11.0 µM", "value": "57% (inactive)"}, {"measurement": "growth inhibition", "setting": "at 33.0 µM", "value": "95% (active)"}, {"measurement": "growth inhibition", "setting": "at 100.0 µM", "value": "96% (active)"}]}
{"compound": "O=C(Nc1cc(Cl)ccc1Cl)C(Cl)(Cl)Cl", "values": [{"measurement": "growth inhibition", "setting": "at 1.2 µM", "value": "1% (inactive)"}, {"measurement": "growth inhibition", "setting": "at 3.7 µM", "value": "3% (inactive)"}, {"measurement": "growth inhibition", "setting": "at 11.0 µM", "value": "7% (inactive)"}, {"measurement": "growth inhibition", "setting": "at 33.0 µM", "value": "10% (inactive)"}, {"measurement": "growth inhibition", "setting": "at 100.0 µM", "value": "19% (inactive)"}]}
{"compound": "CC(Cc1ccccc1)N(C)Cc1nc(C2CCC([N+](=O)[O-])O2)no1", "note": "(stereo not given)", "values": [{"measurement": "growth inhibition", "setting": "at 1.2 µM", "value": "-26% (inactive)"}, {"measurement": "growth inhibition", "setting": "at 3.7 µM", "value": "5% (inactive)"}, {"measurement": "growth inhibition", "setting": "at 11.0 µM", "value": "20% (inactive)"}, {"measurement": "growth inhibition", "setting": "at 33.0 µM", "value": "50% (inactive)"}, {"measurement": "growth inhibition", "setting": "at 100.0 µM", "value": "67% (inactive)"}]}
{"compound": "O=[N+]([O-])c1ccc(N2CCC(CCCC3CCN(c4ccc([N+](=O)[O-])cc4[N+](=O)[O-])CC3)CC2)c([N+](=O)[O-])c1", "values": [{"measurement": "growth inhibition", "setting": "at 1.2 µM", "value": "-24% (inactive)"}, {"measurement": "growth inhibition", "setting": "at 3.7 µM", "value": "-17% (inactive)"}, {"measurement": "growth inhibition", "setting": "at 11.0 µM", "value": "-15% (inactive)"}, {"measurement": "growth inhibition", "setting": "at 33.0 µM", "value": "21% (inactive)"}, {"measurement": "growth inhibition", "setting": "at 100.0 µM", "value": "52% (inactive)"}]}
{"compound": "Nc1nc(N)c2c(Cl)c(CNc3ccc(C(=O)NC(CC(=O)O)C(=O)O)cc3)ccc2n1", "note": "(stereo not given)", "values": [{"measurement": "growth inhibition", "setting": "at 1.2 µM", "value": "30% (inactive)"}, {"measurement": "growth inhibition", "setting": "at 3.7 µM", "value": "22% (inactive)"}, {"measurement": "growth inhibition", "setting": "at 11.0 µM", "value": "31% (inactive)"}, {"measurement": "growth inhibition", "setting": "at 33.0 µM", "value": "45% (inactive)"}, {"measurement": "growth inhibition", "setting": "at 100.0 µM", "value": "66% (inactive)"}]}
{"compound": "CCN(CCCl)c1cc(CN(C)C)cc(NC(=O)c2ccc(C(=O)Nc3cc(CN(C)C)cc(N(CC)CCCl)c3)cc2)c1", "values": [{"measurement": "growth inhibition", "setting": "at 1.2 µM", "value": "5% (inactive)"}, {"measurement": "growth inhibition", "setting": "at 3.7 µM", "value": "3% (inactive)"}, {"measurement": "growth inhibition", "setting": "at 11.0 µM", "value": "7% (inactive)"}, {"measurement": "growth inhibition", "setting": "at 33.0 µM", "value": "65% (inactive)"}, {"measurement": "growth inhibition", "setting": "at 100.0 µM", "value": "94% (active)"}]}
{"compound": "CCCCCCCCCCCCCCCCP(=O)(O)OCC(N)C(=O)O", "note": "(stereo not given)", "values": [{"measurement": "growth inhibition", "setting": "at 1.2 µM", "value": "-31% (inactive)"}, {"measurement": "growth inhibition", "setting": "at 3.7 µM", "value": "-58% (inactive)"}, {"measurement": "growth inhibition", "setting": "at 11.0 µM", "value": "-44% (inactive)"}, {"measurement": "growth inhibition", "setting": "at 33.0 µM", "value": "18% (inactive)"}, {"measurement": "growth inhibition", "setting": "at 100.0 µM", "value": "95% (active)"}]}
